Measurements: PubChem BioAssay (NCI)
About 83,000 compounds went through this panel and 20% of them were active in at least one assay; those are over-represented in the sample as a whole.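 Single-concentration screen, 48 h exposure, 96-well plates. Endpoint: percent growth. Below 10 = active.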 Calls of active or inactive are those of the source.

Columns and labels:
Assay in all cases: NCI-60 one-dose screen, 48 h (100 = growth as untreated, 0 = no growth, -100 = all killed)
MDA-MB-435 melanoma = conditions: 10 µM unless noted
SW-620 colon = conditions: 10 µM unless noted
MCF7 breast = conditions: 10 µM
HCT-116 colon = conditions: 10 µM unless noted
HCC-2998 colon = conditions: 10 µM unless noted
KM12 colon = conditions: 10 µM unless noted

Measured: growth

COc1ccc(-c2nsc3c2NC(=O)CC3c2ccsc2)cc1 (stereo unspecified)
active: MDA-MB-435 melanoma -44% | KM12 colon 8.01%
inactive: SW-620 colon 28.3% | MCF7 breast 16.7% | HCT-116 colon 10.8% | HCC-2998 colon 31.1%

O=C1c2cc(I)ccc2Oc2cc([N+](=O)[O-])ccc2N1c1ccc(Cl)cc1F
inactive: SW-620 colon 82.5% | MCF7 breast 80.7% | HCT-116 colon 67.8% | HCC-2998 colon 102% | KM12 colon 81.2%

O=C(c1ccccc1)N(CCc1ccc(Cl)cc1)C(=S)N(C(=O)c1ccccc1)c1ccccc1
inactive: MDA-MB-435 melanoma 96.8% | SW-620 colon 80.3% | MCF7 breast 35.7% | HCT-116 colon 69.6% | HCC-2998 colon 105% | KM12 colon 56.5%

O=c1oc2ccc(I)cc2c(=O)n1-c1ccc(Br)cc1F
active: MDA-MB-435 melanoma -3.14% | SW-620 colon 8.98% | MCF7 breast 1.77% | HCT-116 colon 0.474% | KM12 colon -4.63%
inactive: HCC-2998 colon 16.2%

NCCCNc1nc2ccccc2c2c(=O)c3cc(F)ccc3sc12
active: SW-620 colon -83.5% | MCF7 breast -69.8% | HCT-116 colon -78.2% | HCC-2998 colon -68.8% | KM12 colon -73.7%

O=C(Nc1ccc(Cl)cc1F)c1cc(Br)ccc1O
active: MDA-MB-435 melanoma 0.322% | MCF7 breast 4% | HCT-116 colon 5.79% | KM12 colon 0.131%
inactive: SW-620 colon 11.4% | HCC-2998 colon 16.7%

COc1ccc(/C=C/C(=O)c2c(C)nc3ccccc3c2/C=C/c2ccccc2)cc1O
inactive: SW-620 colon 19.4% | MCF7 breast 18.2% | HCT-116 colon 12% | HCC-2998 colon 82.4% | KM12 colon 35.6%

Cn1c(/C=C(\C#N)c2ccccc2)nc2c(N3CCOCC3)nc(Cl)nc21
active: MDA-MB-435 melanoma -84.7% | SW-620 colon -74.2% | MCF7 breast -57.7% | HCT-116 colon -78.1% | HCC-2998 colon -17.2% | KM12 colon -53%

O=S1(=O)N(Cc2ccccc2)[C@@H](Cc2ccccc2)[C@H](O)[C@H](O)[C@H](Cc2ccccc2)N1Cc1ccccc1
active: MDA-MB-435 melanoma -4.2% | SW-620 colon 9.22% | HCT-116 colon -36.5% | HCC-2998 colon -45.7% | KM12 colon -41.7%

CCOc1ccccc1CN1CCc2nc3cc(C(C)(C)C)[nH]n3c(=O)c2C1
inactive: MDA-MB-435 melanoma 104% | SW-620 colon 105% | MCF7 breast 98% | HCT-116 colon 102% | HCC-2998 colon 98.7% | KM12 colon 98.2%

O=c1oc2ccc(F)cc2c(=O)n1-c1ccc(Br)cc1F
inactive: SW-620 colon 10.2% | HCC-2998 colon 13.4%
active: MDA-MB-435 melanoma 0.521% | MCF7 breast -3.48% | HCT-116 colon 2.22% | KM12 colon 0.328%

O=C1/C(=C/c2ccc(O)cc2)COc2ccc(O)c(O)c21
inactive: MDA-MB-435 melanoma 19.5% | SW-620 colon 28.4% | MCF7 breast 13.8% | HCT-116 colon 20.8% | HCC-2998 colon 75.7% | KM12 colon 19.8%

COc1c(B(O)O)cccc1-c1nc2ccc3[nH]ncc3c2c2c1C1CCC2C1 (stereo unspecified)
inactive: SW-620 colon 34.3% | MCF7 breast 61.8% | HCT-116 colon 20.5% | HCC-2998 colon 110% | KM12 colon 25.3%

CC(C)C[C@H](C(=O)N[C@@H](C)C(N)=O)N1CC=CCN(O)S1(=O)=O
inactive: MDA-MB-435 melanoma 119% [5 µM] | SW-620 colon 103% [5 µM] | HCT-116 colon 109% [5 µM] | HCC-2998 colon 110% [5 µM] | KM12 colon 109% [5 µM]

O=c1oc2ccc(Br)cc2c(=O)n1-c1ccc(F)cc1F
inactive: SW-620 colon 16.3% | HCC-2998 colon 17.4%
active: MCF7 breast 2.33% | HCT-116 colon 4.49% | KM12 colon 4.24%

COc1ccc(C2c3ccc4ccccc4c3Oc3ncn(CCCn4ccnc4)c(=N)c32)cc1OC (stereo unspecified)
inactive: MDA-MB-435 melanoma 64.5% | SW-620 colon 64.4% | MCF7 breast 51.8% | HCT-116 colon 28.8% | HCC-2998 colon 73.3% | KM12 colon 84.2%

O=C1c2cc(Cl)ccc2Oc2cc([N+](=O)[O-])ccc2N1c1ccc(F)cc1F
inactive: SW-620 colon 85.9% | MCF7 breast 86.6% | HCT-116 colon 79.7% | HCC-2998 colon 115% | KM12 colon 94.6%

CC1=C(C(=O)OCC2CCN(C(=O)OC(C)(C)C)CC2)[C@H](c2cccc(Br)c2)C2=C(CC(C)(C)CC2=O)N1
inactive: SW-620 colon 28.2% | MCF7 breast 13.8% | HCT-116 colon 17.7% | HCC-2998 colon 49.2% | KM12 colon 25%

O=c1oc2ccc(F)cc2c(=O)n1-c1ccc(Cl)cc1F
active: MDA-MB-435 melanoma 1.54% | MCF7 breast 2.65% | HCT-116 colon 3.98% | HCC-2998 colon 9.7% | KM12 colon 2.07%
inactive: SW-620 colon 11.3%

O=C(N/N=C/c1ccccc1Cl)C(=O)Nc1cccc(C(F)(F)F)c1
inactive: SW-620 colon 104% | MCF7 breast 97.3% | HCT-116 colon 92.1% | HCC-2998 colon 96.6% | KM12 colon 103%

O=C(CCN1C(=O)c2ccccc2C1=O)Nc1ccc(Cl)cc1
inactive: MDA-MB-435 melanoma 68.9% | SW-620 colon 103% | MCF7 breast 72.4% | HCT-116 colon 61.4% | HCC-2998 colon 75.2% | KM12 colon 75%

CCCCC(O)(c1ccc(Cl)cc1)C(CN1CCOCC1)c1ccc(Cl)cc1 (stereo unspecified)
inactive: MDA-MB-435 melanoma 26.2% | SW-620 colon 47.1% | MCF7 breast 17.7% | HCT-116 colon 33.2% | HCC-2998 colon 24.6% | KM12 colon 32.5%

O=C(COc1cc(O)c2c(=O)cc(-c3ccccc3)oc2c1)Nc1ccccc1C(F)(F)F
active: HCT-116 colon 5.84%
inactive: MDA-MB-435 melanoma 78% | SW-620 colon 21.8% | MCF7 breast 49.8% | HCC-2998 colon 90% | KM12 colon 68.5%

O=C(Nc1ccc(Cl)cc1F)c1cc(I)ccc1O
inactive: MDA-MB-435 melanoma 18.5% | SW-620 colon 27.4% | MCF7 breast 47% | HCT-116 colon 21.2% | HCC-2998 colon 81.6% | KM12 colon 62%

O=S(=O)(Nc1ncccn1)c1ccc(NC2Nc3nc4ccccc4nc3S2)cc1 (stereo unspecified)
inactive: MDA-MB-435 melanoma 98.3% | SW-620 colon 99.3% | MCF7 breast 98.8% | HCT-116 colon 101% | HCC-2998 colon 108% | KM12 colon 106%

O=c1c2cc(F)ccc2sc2c(NCCCNCCO)nc3ccc(Cl)cc3c12
inactive: MDA-MB-435 melanoma 40.1% | MCF7 breast 31% | HCC-2998 colon 60.7% | KM12 colon 44%
active: SW-620 colon -38.8% | HCT-116 colon -18.5%
